Only some compounds are listed: those with a hit (about 11% of all), similar ones and a draw of the others.
IMPase inh = membrane-permeable compound that blocks inositol monophosphatase | P97697 | CHO-M1 cells, IP1 accumulation, HTRF TR-FRET ratio | inhibition (IP1 accumulation), % at 46.1 µM | 120,000 tested, under 10 active | AID 901; active = well fitted curve in the direction sought with a large enough effect in the signal ratio, not every such curve was filed as active; inconclusive = small, poorly fitted or top-dose-only effect, or a change in a side signal; inactive = no such curve, though single readings can be large or run the other way; the % refers to the signal ratio;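 also: cells stimulated with carbachol in lithium chloride buffer; plate controls were DMSO basal wells for no effect and reference inhibitor wells for full effect; higher means more IMPase inhibition seen as more IP1 and lower FRET ratio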
Target sequence (P97697 whole entry, looked up): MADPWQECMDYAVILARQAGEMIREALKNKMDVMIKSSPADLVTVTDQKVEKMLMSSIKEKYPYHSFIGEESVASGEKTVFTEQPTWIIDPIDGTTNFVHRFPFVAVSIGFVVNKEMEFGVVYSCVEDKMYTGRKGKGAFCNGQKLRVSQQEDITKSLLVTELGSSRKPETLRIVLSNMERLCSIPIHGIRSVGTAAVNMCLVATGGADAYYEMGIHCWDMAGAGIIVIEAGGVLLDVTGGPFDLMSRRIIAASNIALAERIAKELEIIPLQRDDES
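CHO-M1, 2000 cells/well, cultured 16–30 h; cpd up to 46 uM; carbachol (50 uM solution, stimulation buffer w/ 50 mM LiCl, pH 7.4), 30 min 37C; IP-One TR-FRET, 10 min RT; Ex 320/Em 665, 620; Hill-fit AC50.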
NPSR antagonist = blocks cAMP signaling of the human neuropeptide S receptor | hit rate 1% among 220,000 | Q6W5P4 | Potency, µM (top dose mostly 38.3 µM), without a hit: at the highest dose activity change, negative = inhibition, most hits filed as inhibitors | CHO-NPSR cells, cAMP TR-FRET, antagonist mode; also: potency is read from the fitted curve at half-maximal effect; nearly all actives have a fitted effect of over 50% in size
HPGD block = HPGD (human) dehydrogenase inhibition | P15428 | purified HPGD, NADH fluorescence kinetic, PGE2 substrate | Potency, µM, without a hit: at the highest dose activity change, negative = inhibition, actives largely listed as inhibitors | hit rate 4.3% among 150,000 | AID 894; active = well fitted inhibition curve with a large enough effect, not every such curve was filed as active; inconclusive = small, poorly fitted or top-dose-only effect, or another doubt; inactive = no such curve, though single readings can be large or run the other way; also: potency is read from the fitted curve at half-maximal effect
Target sequence (P15428 whole entry, looked up): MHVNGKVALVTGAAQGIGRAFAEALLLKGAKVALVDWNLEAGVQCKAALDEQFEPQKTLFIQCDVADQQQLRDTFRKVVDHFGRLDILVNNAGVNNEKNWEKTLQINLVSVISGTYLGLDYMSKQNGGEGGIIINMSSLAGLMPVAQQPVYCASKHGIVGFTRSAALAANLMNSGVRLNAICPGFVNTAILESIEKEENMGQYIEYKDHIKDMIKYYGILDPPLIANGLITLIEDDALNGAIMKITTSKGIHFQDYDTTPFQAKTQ
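NADH formation kinetics: reaction with 30 uM PGE2 and 1 mM NAD+ (final), 20 nM enzyme, Tris-HCl pH 8 with Tween 20, after 15 min compound preincubation at room temperature. Fluorescence change, last versus first of five reads.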
ALDH1A1 block = inhibitors of human aldehyde dehydrogenase 1A1; P00352; Potency, µM (series often up to 75.3 µM), without a hit: at the top dose activity, negative = inhibition, usual class: inhibitors; AID 1030; hit rate 7.3% among 220,000; Purified ALDH1A1, NADH fluorescence, propionaldehyde substrate; active = well fitted inhibition curve with a large enough effect, not every such curve was filed as active; inconclusive = small, poorly fitted or top-dose-only effect, or another doubt; inactive = no such curve, though single readings can be large or run the other way;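 also: potency is read from the fitted curve at half-maximal effect; plate controls were no enzyme wells and a reference inhibitor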
IMPase Li cell = cell-permeable IMPase inhibitors with lithium potentiation. CHO-M1 cells, IP1 TR-FRET (IP-One), carbachol + lithium. Potency, µM (titrated, usually from 59.4 µM), for inactives: at the top dose activity, negative = IMPase inhibition, most hits filed as inhibitors. hit rate 0.35% among 210,000;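 also: IP1 builds up when IMPase is blocked and the TR-FRET signal falls; potency is read from the fitted curve at half-maximal effect; plate controls were basal vehicle for no effect and high inhibitor control for full effect; nearly all actives have a fitted effect of over 50% in size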
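CHO cells stably expressing M1 receptor (2000/well, cultured 16–30 h) treated 30 min at 37C with compound plus low lithium. Cytosolic IP1 by TR-FRET (665/620 ratio and 620 channel) after 10 min lysis; AC50 by Hill fit.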
PNC assembly inh = inhibitors of perinucleolar compartment assembly; PC3M PTB-GFP, PNC prevalence imaging, 16 h; stronger effect = lower value; activity change (PNC), negative = inhibition, % at 10 µM; hit rate 3.1% among 140,000;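 active = readout at or below -70, meaning at least 70% loss of cells showing the perinucleolar compartment, a nuclear body marking cancer cells; inconclusive = readout between -30 and a set limit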;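 also: plate controls were DMSO wells for no effect and camptothecin positive control wells for full effect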
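Compounds are pinned in duplicate onto adhered PC3M cells stably expressing GFP-tagged PTB and incubated 16 h at 37 C. Cells are then fixed, nuclei stained with Hoechst, and PNC-positive cells counted.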
An asterisk follows results filed as active; [ ] = remark or other dose. Unless noted, calls follow the shape of the dose curve; as a rule, active = well fitted curve in the direction sought with a large enough effect; inconclusive = small, poorly fitted or top-dose-only effect, or another doubt; inactive = no such curve, though single readings can be large; an effect the other way counts as inactive or inconclusive. Unless noted, % is scaled to controls: 0 for no effect and ±100 for the full control effect.

Cc1sc(C(C2C(=O)CC(C)(C)CC2=O)C2C(=O)CC(C)(C)CC2=O)cc1[N+](=O)[O-] was read as NPSR antagonist 39%, ALDH1A1 block 13µM* and IMPase Li cell 14%.
Screening COCCN(C(=O)Cc1cccs1)C(C(=O)NC1CCCC1)c1ccc(OC)c(OC)c1 (stereo not given) returned NPSR antagonist 8%, ALDH1A1 block -14% and IMPase Li cell -14%.
COc1cccc(-c2ccc(=O)n(CC(=O)Nc3cc4c(cc3NC(C)=O)OCCO4)n2)c1 was read as IMPase inh 3, NPSR antagonist -25%[46.1 µM], HPGD block -1%, ALDH1A1 block 2%, IMPase Li cell -3%[38.3 µM] and PNC assembly inh -9.
For CCN=C1NN=C(c2c[nH]c3ccccc23)CS1 the results were NPSR antagonist -7%, ALDH1A1 block -7% and IMPase Li cell 10%.
For Fc1ccc(N2CCN(Cc3cnc(N4CCOCC4)s3)CC2)cc1 the results were NPSR antagonist 7%, ALDH1A1 block -1% and IMPase Li cell 0%.
For COc1ccc(CCN2C(=O)C3C4C=CC(C4)C3C2=O)cc1OC (stereo not given) the results were IMPase inh -5, NPSR antagonist -5%[46.1 µM], HPGD block -3%, ALDH1A1 block inconclusive, IMPase Li cell -3% and PNC assembly inh inconclusive.
`COc1ccc2ccccc2c1C1CC(=O)N2CN(Cc3ccco3)CSC2=C1C#N` (stereo not given) gave IMPase inh 5, NPSR antagonist -19%[46.1 µM], HPGD block 7.9µM*, ALDH1A1 block 22µM*, IMPase Li cell 7%[38.3 µM] and PNC assembly inh 3.
`CCNc1ncc2nc(-c3ccc(Cl)cc3)c(=O)n(C3CC3)c2n1` gave HPGD block inconclusive, ALDH1A1 block inconclusive and IMPase Li cell 5µM*.
`CCCSc1ncnc2c1oc1ccccc12` gave IMPase inh 5, NPSR antagonist -6%[46.1 µM], HPGD block 20µM*, ALDH1A1 block inconclusive, IMPase Li cell inconclusive and PNC assembly inh 24.
Fc1ccccc1Nc1nc2c(s1)CCc1ccccc1-2 was read as NPSR antagonist -15%, HPGD block 22µM*, ALDH1A1 block 5%, IMPase Li cell 17% and PNC assembly inh -23.
`CS(=O)(=O)Nc1cccc(-c2ccc3ncnc(NCc4cccnc4)c3c2)c1` gave HPGD block 25µM*, ALDH1A1 block 6% and IMPase Li cell 16%.
For Brc1ccc2nc(-c3cccs3)c(NCC3CCCO3)n2c1 (stereo not given) the results were NPSR antagonist 12%, ALDH1A1 block 7.9µM* and IMPase Li cell 12%.
CCOC(=O)N1CCC(=NNc2nc(C)cc(=O)[nH]2)CC1 was read as NPSR antagonist 5%, ALDH1A1 block 7% and IMPase Li cell -8%.
Cc1nonc1CN(C)C(=O)CC1C(=O)NCCN1Cc1c(F)cccc1Cl (stereo not given) was read as NPSR antagonist -15%, ALDH1A1 block -6% and IMPase Li cell 1%.
Screening COCCn1c(=O)c(-c2ccc(F)c(F)c2)nc2cncnc21 returned HPGD block -27%, ALDH1A1 block -8% and IMPase Li cell 6%.
COc1ccc(OC)c(-n2c(CN3CCC(C(N)=O)CC3)nc3ccccc3c2=O)c1 was read as IMPase inh 8, NPSR antagonist -3%[46.1 µM], HPGD block -8%, ALDH1A1 block 20µM*, IMPase Li cell 35%[38.3 µM] and PNC assembly inh inconclusive.
COc1ccc(CN(C(=O)c2ccc3c(c2)OCCO3)C(C(=O)NC2CCCCC2)c2ccc3ncccc3c2)cc1 (stereo not given) was read as IMPase inh 3, NPSR antagonist inconclusive, HPGD block -4%, ALDH1A1 block inconclusive, IMPase Li cell 5%[38.3 µM] and PNC assembly inh 83.
`Cn1c(NCCCO)nc2c1c(=O)n(Cc1ccccc1F)c(=O)n2C` gave IMPase inh 10, NPSR antagonist -12%[46.1 µM], HPGD block -2%, ALDH1A1 block 1%, IMPase Li cell -3%[38.3 µM] and PNC assembly inh -12.
For O=C(CN1C(=O)CCC1=O)Nc1ccc(Br)cc1 the results were IMPase inh 2, NPSR antagonist -2%[46.1 µM], HPGD block -17%, ALDH1A1 block 2.5µM*, IMPase Li cell 3%[38.3 µM] and PNC assembly inh 9.
Screening O=C(c1ccc(Cl)cc1)C1CCCN(Cc2ccc(Oc3ncccn3)cc2)C1 (stereo not given) returned NPSR antagonist 9%, ALDH1A1 block 28µM* and IMPase Li cell 22%.
For COc1cccc(C(=O)Nc2ccc(NC(=O)C3CC3)cn2)c1 the results were IMPase inh 10, NPSR antagonist -7%[46.1 µM], HPGD block -11%, ALDH1A1 block 5%, IMPase Li cell 1%[38.3 µM] and PNC assembly inh 23.
Cc1ccc(C(=O)CNc2cccc(Cl)c2)cc1 was read as IMPase inh 14, NPSR antagonist 13%, HPGD block -9%, ALDH1A1 block 22µM*, IMPase Li cell 10% and PNC assembly inh 26.
Screening CSc1ccccc1C(=O)Nc1ccccc1C returned NPSR antagonist 4%, ALDH1A1 block -2% and IMPase Li cell -1%.
`Cc1cccc(NC(=O)CSC2=NN3CCCC(=O)N=C3S2)c1C` gave NPSR antagonist 3%, ALDH1A1 block 32µM* and IMPase Li cell 3%.
For COc1ccccc1-n1cnc2cc(C(=O)NCc3ccco3)ccc21 the results were IMPase inh 11, NPSR antagonist -16%[46.1 µM], HPGD block 13µM*, ALDH1A1 block inconclusive, IMPase Li cell 12%[38.3 µM] and PNC assembly inh 3.
Screening Cn1c(=O)[nH]c2nc[nH]c2c1=O returned HPGD block -4%, ALDH1A1 block 2% and IMPase Li cell -3%.
CCN1C(=O)C(CC(=O)Nc2ccc(C)cc2C)Nc2cc(S(=O)(=O)N(C)C)ccc21 (stereo not given) was read as NPSR antagonist -13%, ALDH1A1 block 28µM* and IMPase Li cell -2%.
For Cc1ccc(C)c(S(=O)(=O)N2CCN(CC(=O)N3CCc4ccccc4C3)CC2)c1 the results were IMPase inh -7, NPSR antagonist -6%[46.1 µM], HPGD block -8%, ALDH1A1 block 18µM*, IMPase Li cell 15%[38.3 µM] and PNC assembly inh 3.
`CC1=C(C(=O)Nc2ccccn2)C(c2ccc(Cl)cc2)NC(=S)N1` (stereo not given) gave NPSR antagonist -5%, ALDH1A1 block 3.5µM* and IMPase Li cell -4%.

Screening data deposited in PubChem by National Center for Advancing Translational Sciences (NCATS).
